In all, about 5,500 compounds went through this assay and about 2,000 (36%) were called active. Not shown: some 18% with an inconclusive outcome. Rule as the data show it: active = normalized growth mostly below about 0.91 (no sharp cut-off); inconclusive = no clear call, values can overlap the other calls; inactive = mostly above about 0.92. The list shows a part of the results.
Assay: chemical genetic growth profiling, strain panel (AID 1159580);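 also: tested at 20 µM; growth read once vehicle control cultures reached saturation at 30 °C; 1 = growth at the plate median or of vehicle wells; lower values mean less growth of the strain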
Settings: growth OD

Measured: normalized growth

COc1ccc(-c2c(O)c3c(OC)c4c(cc3oc2=O)OC(C)(C)C=C4)cc1
active: S. cerevisiae deletion strains, locus YLR418C, strain cdc73, active compounds read low 0.833 | S. cerevisiae deletion strains, locus YML032C, strain rad52, active compounds read low 0.901 | S. cerevisiae deletion strains, locus YNL307C, strain MCK1, active compounds read low 0.84 | S. cerevisiae deletion strains, locus YOL147C, strain pex11, active compounds read low 0.928 | S. cerevisiae deletion strains, locus YOR316C, strain cot1, active compounds read low 0.916 | S. cerevisiae deletion strains, locus YPR119W, strain clb2, active compounds read low 0.928 | S. cerevisiae deletion strains, locus YPR163C, strain tif3, active compounds read low 0.908
inactive: S. cerevisiae deletion strains, locus YJL187C, strain SWE1, active compounds read low 0.952 | S. cerevisiae deletion strains, locus YJR066W, strain TOR1, active compounds read low 0.934 | S. cerevisiae deletion strains, locus YKL009W, strain mrt4, active compounds read low 0.935 | S. cerevisiae deletion strains, locus YKL068W, active compounds read low 0.969 | S. cerevisiae deletion strains, locus YKL085W, strain MDH1 (second series), active compounds read low 0.97 | S. cerevisiae deletion strains, locus YKL085W, strain MDH1, active compounds read low 0.97 | S. cerevisiae deletion strains, locus YKL160W, strain elf1, active compounds read low 0.936 | S. cerevisiae deletion strains, locus YKR001C, strain vps1, active compounds read low 0.97 | S. cerevisiae deletion strains, locus YKR026C, strain gcn3, active compounds read low 0.947 | S. cerevisiae deletion strains, locus YKR091W, strain srl3, active compounds read low 0.954 | S. cerevisiae deletion strains, locus YLL001W, strain dnm1, active compounds read low 0.968 | S. cerevisiae deletion strains, locus YLL026W, active compounds read low 0.959 | S. cerevisiae deletion strains, locus YLL041C, strain sdh2, active compounds read low 0.942 | S. cerevisiae deletion strains, locus YLR027C, strain aat2, active compounds read low 0.965 | S. cerevisiae deletion strains, locus YLR039C, strain RIC1, active compounds read low 1.01 | S. cerevisiae deletion strains, locus YLR058C, strain SHM2, active compounds read low 0.949 | S. cerevisiae deletion strains, locus YLR102C, strain apc9, active compounds read low 0.958 | S. cerevisiae deletion strains, locus YLR113W, strain HOG1, active compounds read low 0.907 | S. cerevisiae deletion strains, locus YLR221C, strain rsa3, active compounds read low 0.962 | S. cerevisiae deletion strains, locus YLR258W, strain gsy2, active compounds read low 0.962 | S. cerevisiae deletion strains, locus YLR262C, strain YPT6 (second series), active compounds read low 0.885 | S. cerevisiae deletion strains, locus YLR262C, strain YPT6, active compounds read low 0.987 | S. cerevisiae deletion strains, locus YLR268W, strain sec22, active compounds read low 0.91 | S. cerevisiae deletion strains, locus YLR320W, strain mms22, active compounds read low 0.921 | S. cerevisiae deletion strains, locus YLR330W, strain CHS5, active compounds read low 0.96 | S. cerevisiae deletion strains, locus YLR342W, strain FKS1, active compounds read low 0.939 | S. cerevisiae deletion strains, locus YLR357W, strain rsc2, active compounds read low 1 | S. cerevisiae deletion strains, locus YLR370C, strain arc18, active compounds read low 0.95 | S. cerevisiae deletion strains, locus YLR371W, strain rom2, active compounds read low 0.98 | S. cerevisiae deletion strains, locus YLR384C, strain iki3, active compounds read low 0.954 | S. cerevisiae deletion strains, locus YML016C, strain PPZ1, active compounds read low 0.958 | S. cerevisiae deletion strains, locus YML120C, strain ndi1, active compounds read low 0.964 | S. cerevisiae deletion strains, locus YML124C, strain tub3, active compounds read low 0.96 | S. cerevisiae deletion strains, locus YMR058W, strain fet3, active compounds read low 0.961 | S. cerevisiae deletion strains, locus YMR078C, strain ctf18, active compounds read low 0.942 | S. cerevisiae deletion strains, locus YMR125W, strain sto1, active compounds read low 0.971 | S. cerevisiae deletion strains, locus YMR129W, active compounds read low 0.95 | S. cerevisiae deletion strains, locus YMR205C, strain PFK2, active compounds read low 0.909 | S. cerevisiae deletion strains, locus YMR223W, strain ubp8, active compounds read low 0.928 | S. cerevisiae deletion strains, locus YMR231W, strain pep5, active compounds read low 0.95 | S. cerevisiae deletion strains, locus YMR307W, strain GAS1, active compounds read low 1.1 | S. cerevisiae deletion strains, locus YNL067W, strain RPL9B, active compounds read low 0.967 | S. cerevisiae deletion strains, locus YNL071W, strain lat1, active compounds read low 0.922 | S. cerevisiae deletion strains, locus YNL128W, strain TEP1, active compounds read low 0.997 | S. cerevisiae deletion strains, locus YNL183C, strain NPR1, active compounds read low 0.911 | S. cerevisiae deletion strains, locus YNL209W, strain ssb2, active compounds read low 0.959 | S. cerevisiae deletion strains, locus YNL233W, strain BNI4, active compounds read low 0.965 | S. cerevisiae deletion strains, locus YNL248C, strain rpa49, active compounds read low 0.967 | S. cerevisiae deletion strains, locus YNL250W, strain rad50, active compounds read low 0.913 | S. cerevisiae deletion strains, locus YNL271C, strain bni1, active compounds read low 1 | S. cerevisiae deletion strains, locus YNL298W, strain CLA4, active compounds read low 0.962 | S. cerevisiae deletion strains, locus YNL322C, strain KRE1 (second series), active compounds read low 0.961 | S. cerevisiae deletion strains, locus YNL322C, strain KRE1, active compounds read low 0.949 | S. cerevisiae deletion strains, locus YNR049C, strain mso1, active compounds read low 0.965 | S. cerevisiae deletion strains, locus YNR052C, strain pop2, active compounds read low 0.946 | S. cerevisiae deletion strains, locus YOL012C, strain htz1 0.954 | S. cerevisiae deletion strains, locus YOR001W, strain rrp6, active compounds read low 0.969 | S. cerevisiae deletion strains, locus YOR061W, strain CKA2, active compounds read low 0.952 | S. cerevisiae deletion strains, locus YOR069W, strain VPS5, active compounds read low 0.952 | S. cerevisiae deletion strains, locus YOR070C, strain gyp1, active compounds read low 0.94 | S. cerevisiae deletion strains, locus YOR080W, strain dia2, active compounds read low 0.971 | S. cerevisiae deletion strains, locus YOR083W, strain WHI5, active compounds read low 0.953 | S. cerevisiae deletion strains, locus YOR106W, strain vam3, active compounds read low 0.971 | S. cerevisiae deletion strains, locus YOR136W, strain idh2, active compounds read low 0.959 | S. cerevisiae deletion strains, locus YOR144C, strain elg1, active compounds read low 0.942 | S. cerevisiae deletion strains, locus YOR184W, strain ser1, active compounds read low 0.971 | S. cerevisiae deletion strains, locus YOR231W, strain MKK1, active compounds read low 0.969 | S. cerevisiae deletion strains, locus YOR265W, strain rbl2, active compounds read low 0.937 | S. cerevisiae deletion strains, locus YOR270C, strain vph1, active compounds read low 0.923 | S. cerevisiae deletion strains, locus YOR290C, strain snf2, active compounds read low 0.938 | S. cerevisiae deletion strains, locus YPL051W, strain arl3, active compounds read low 0.951 | S. cerevisiae deletion strains, locus YPL078C, strain atp4, active compounds read low 0.967 | S. cerevisiae deletion strains, locus YPL106C, strain sse1, active compounds read low 1.01 | S. cerevisiae deletion strains, locus YPL240C, strain hsp82, active compounds read low 0.95 | S. cerevisiae deletion strains, locus YPL241C, strain CIN2, active compounds read low 0.938 | S. cerevisiae deletion strains, locus YPL256C, strain CLN2, active compounds read low 0.933 | S. cerevisiae deletion strains, locus YPR141C, strain kar3, active compounds read low 0.958 | S. cerevisiae deletion strains, locus YPR167C, strain met16, active compounds read low 0.94 | S. cerevisiae deletion strains, strain wtn01, active compounds read low 0.958 | S. cerevisiae strains, strain wild type, active compounds read low 0.993
